# Compound: CN[C@@H]1C[C@H]2O[C@@](C)([C@@H]1OC)n1c3ccccc3c3c4c(c5c6ccccc6n2c5c31)C(=O)NC4 [staurosporine]
# Assay: log2 fold change of tryptic peptide abundance, ligand vs vehicle (limited proteolysis) (log2 ratio); higher = more trypsin-susceptible (destabilized)
# Conditions: ligand concentration: 20 uM; sample: K562 cleared lysate; digestion: 4 min, 22 C (HT-PELSA RT4min, Orbitrap Astral)
# Sequence of UniProt Q9NRH2 (Q9NRH2 whole entry): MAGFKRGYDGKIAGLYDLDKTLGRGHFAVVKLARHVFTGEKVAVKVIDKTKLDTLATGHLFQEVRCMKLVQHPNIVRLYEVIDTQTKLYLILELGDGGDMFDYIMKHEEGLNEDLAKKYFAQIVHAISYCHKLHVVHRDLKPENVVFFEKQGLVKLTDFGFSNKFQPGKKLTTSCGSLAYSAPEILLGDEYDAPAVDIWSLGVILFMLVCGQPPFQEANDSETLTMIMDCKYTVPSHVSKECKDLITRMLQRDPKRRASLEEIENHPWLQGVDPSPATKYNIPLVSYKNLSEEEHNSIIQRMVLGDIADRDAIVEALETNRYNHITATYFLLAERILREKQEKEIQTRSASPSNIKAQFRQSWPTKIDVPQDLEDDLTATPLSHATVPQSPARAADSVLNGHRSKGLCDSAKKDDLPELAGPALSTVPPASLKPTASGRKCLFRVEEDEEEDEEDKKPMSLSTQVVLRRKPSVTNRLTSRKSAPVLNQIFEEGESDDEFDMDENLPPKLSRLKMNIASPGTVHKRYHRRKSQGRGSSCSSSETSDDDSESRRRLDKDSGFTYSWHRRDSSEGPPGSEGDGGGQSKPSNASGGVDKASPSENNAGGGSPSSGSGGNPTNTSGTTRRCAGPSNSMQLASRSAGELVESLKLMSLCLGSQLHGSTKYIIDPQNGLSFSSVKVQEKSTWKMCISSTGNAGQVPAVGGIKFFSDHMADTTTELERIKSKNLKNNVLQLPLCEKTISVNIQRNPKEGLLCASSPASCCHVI
# Sequence of UniProt Q9NYZ3 (Q9NYZ3 whole entry): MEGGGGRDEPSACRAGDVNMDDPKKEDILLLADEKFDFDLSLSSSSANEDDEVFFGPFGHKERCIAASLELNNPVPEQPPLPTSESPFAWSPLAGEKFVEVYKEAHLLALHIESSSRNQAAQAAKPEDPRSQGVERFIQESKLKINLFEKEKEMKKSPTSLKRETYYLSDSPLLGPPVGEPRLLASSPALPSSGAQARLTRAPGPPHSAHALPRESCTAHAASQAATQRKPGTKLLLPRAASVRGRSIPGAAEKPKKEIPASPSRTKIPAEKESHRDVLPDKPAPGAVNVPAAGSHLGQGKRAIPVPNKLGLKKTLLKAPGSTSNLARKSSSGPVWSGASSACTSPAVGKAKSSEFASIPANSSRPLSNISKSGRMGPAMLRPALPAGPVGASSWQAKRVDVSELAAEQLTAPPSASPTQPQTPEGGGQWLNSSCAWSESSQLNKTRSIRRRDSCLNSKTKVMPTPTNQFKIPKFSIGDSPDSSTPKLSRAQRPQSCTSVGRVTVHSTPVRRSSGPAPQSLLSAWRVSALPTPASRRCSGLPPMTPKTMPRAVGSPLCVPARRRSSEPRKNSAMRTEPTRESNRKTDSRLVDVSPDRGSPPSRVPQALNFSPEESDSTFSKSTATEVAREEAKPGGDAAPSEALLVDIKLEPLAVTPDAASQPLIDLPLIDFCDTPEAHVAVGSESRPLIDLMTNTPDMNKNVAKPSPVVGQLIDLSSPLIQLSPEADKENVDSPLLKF
# Sequence of UniProt Q15208 (Q15208 whole entry, looked up): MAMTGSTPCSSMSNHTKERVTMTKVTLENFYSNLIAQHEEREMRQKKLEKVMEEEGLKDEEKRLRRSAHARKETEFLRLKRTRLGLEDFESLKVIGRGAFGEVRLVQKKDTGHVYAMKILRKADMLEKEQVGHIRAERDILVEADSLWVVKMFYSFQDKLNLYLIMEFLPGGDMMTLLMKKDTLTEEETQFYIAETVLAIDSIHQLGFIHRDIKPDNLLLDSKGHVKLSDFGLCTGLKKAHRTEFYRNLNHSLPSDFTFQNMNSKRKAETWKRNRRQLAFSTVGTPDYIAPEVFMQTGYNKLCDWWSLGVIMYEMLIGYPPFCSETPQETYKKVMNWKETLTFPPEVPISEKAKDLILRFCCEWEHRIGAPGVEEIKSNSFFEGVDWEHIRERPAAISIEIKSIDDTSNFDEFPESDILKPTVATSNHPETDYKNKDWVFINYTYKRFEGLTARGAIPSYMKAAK
# Sequence of UniProt Q12851 (Q12851 whole entry): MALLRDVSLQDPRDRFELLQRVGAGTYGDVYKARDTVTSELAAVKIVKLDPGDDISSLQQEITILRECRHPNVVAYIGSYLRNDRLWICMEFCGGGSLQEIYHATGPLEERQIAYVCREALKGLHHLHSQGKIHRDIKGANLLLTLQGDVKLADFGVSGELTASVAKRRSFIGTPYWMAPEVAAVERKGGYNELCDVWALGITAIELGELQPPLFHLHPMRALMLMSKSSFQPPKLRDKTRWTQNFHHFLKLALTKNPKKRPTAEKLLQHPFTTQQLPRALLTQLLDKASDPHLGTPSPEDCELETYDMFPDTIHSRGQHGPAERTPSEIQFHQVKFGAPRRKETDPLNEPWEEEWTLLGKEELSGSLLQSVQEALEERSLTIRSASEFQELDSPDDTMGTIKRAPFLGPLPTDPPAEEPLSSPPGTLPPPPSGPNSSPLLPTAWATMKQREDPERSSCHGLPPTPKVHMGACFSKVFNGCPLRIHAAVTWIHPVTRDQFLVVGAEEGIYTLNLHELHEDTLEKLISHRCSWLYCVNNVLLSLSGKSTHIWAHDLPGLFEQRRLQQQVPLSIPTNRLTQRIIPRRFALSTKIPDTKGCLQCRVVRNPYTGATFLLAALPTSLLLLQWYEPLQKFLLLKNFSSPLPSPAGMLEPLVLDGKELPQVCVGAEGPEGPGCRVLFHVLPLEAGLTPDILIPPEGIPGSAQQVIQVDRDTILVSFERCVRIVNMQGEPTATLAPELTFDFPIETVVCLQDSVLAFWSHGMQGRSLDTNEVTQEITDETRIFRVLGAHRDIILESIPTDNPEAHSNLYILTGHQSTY
# Sequence of UniProt P09417 (P09417 whole entry): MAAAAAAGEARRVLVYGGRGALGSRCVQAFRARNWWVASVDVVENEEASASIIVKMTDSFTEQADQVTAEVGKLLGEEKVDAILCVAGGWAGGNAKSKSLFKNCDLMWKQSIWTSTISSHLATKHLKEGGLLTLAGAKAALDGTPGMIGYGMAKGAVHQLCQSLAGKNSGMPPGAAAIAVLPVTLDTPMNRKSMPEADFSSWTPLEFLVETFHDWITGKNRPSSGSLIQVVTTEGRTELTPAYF
# Sequence of UniProt Q16513 (Q16513 whole entry, looked up): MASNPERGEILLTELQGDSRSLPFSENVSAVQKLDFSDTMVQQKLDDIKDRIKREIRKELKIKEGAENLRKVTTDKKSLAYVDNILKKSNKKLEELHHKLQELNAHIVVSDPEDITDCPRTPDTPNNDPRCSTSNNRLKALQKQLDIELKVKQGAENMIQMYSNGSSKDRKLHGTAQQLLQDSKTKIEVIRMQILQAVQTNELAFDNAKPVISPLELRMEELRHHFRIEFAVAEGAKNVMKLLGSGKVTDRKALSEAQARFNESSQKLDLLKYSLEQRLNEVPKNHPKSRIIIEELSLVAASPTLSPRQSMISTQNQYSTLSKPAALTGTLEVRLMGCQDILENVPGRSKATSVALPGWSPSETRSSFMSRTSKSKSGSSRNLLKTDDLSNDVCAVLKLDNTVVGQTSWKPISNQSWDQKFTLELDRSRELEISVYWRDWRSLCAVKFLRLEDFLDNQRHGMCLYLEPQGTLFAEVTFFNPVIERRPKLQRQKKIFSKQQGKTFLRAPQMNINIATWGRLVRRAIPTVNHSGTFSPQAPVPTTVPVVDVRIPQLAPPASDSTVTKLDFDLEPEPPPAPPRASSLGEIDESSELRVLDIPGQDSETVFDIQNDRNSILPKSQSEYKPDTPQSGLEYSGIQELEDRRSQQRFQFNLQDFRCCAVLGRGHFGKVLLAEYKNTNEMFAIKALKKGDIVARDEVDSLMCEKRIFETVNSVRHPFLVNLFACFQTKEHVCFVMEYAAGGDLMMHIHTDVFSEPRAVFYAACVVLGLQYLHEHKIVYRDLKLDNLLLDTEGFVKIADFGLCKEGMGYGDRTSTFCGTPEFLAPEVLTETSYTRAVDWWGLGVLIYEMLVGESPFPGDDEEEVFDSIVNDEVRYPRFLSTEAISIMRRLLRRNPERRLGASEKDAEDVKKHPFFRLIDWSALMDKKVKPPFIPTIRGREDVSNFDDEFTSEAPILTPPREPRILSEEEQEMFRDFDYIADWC
# Sequence of UniProt O75676 (O75676 whole entry, looked up): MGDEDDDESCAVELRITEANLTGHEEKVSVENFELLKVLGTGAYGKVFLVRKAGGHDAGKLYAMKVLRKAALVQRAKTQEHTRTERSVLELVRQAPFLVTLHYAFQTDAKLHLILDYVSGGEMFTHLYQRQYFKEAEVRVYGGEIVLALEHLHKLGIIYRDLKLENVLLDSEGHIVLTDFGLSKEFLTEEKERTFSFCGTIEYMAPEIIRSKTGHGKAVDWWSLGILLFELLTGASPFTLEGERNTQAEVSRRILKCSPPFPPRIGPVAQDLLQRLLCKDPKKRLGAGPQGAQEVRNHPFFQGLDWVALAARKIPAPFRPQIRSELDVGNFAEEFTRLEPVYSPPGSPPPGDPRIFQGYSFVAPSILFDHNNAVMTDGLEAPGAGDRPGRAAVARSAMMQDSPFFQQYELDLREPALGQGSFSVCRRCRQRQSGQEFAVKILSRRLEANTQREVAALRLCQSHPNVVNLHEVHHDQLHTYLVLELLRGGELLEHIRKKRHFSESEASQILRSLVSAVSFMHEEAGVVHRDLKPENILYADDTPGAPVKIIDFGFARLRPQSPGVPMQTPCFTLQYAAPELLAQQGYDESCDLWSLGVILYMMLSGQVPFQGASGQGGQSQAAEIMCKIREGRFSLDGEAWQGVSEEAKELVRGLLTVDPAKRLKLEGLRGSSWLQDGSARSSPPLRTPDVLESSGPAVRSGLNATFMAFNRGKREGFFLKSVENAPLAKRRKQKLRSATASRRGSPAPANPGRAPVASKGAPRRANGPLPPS
# Sequence of UniProt Q9BVG4 (Q9BVG4 whole entry): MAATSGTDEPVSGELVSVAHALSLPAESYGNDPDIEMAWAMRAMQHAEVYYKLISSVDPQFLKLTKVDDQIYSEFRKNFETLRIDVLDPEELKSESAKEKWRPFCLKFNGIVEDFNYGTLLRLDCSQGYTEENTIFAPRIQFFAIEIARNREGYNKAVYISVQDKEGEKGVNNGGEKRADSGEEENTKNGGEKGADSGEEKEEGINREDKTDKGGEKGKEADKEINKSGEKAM
row,Target,log2 fold change
1,"UniProt P84022 (peptide sequence: TGQLDELEK, peptide start residue: 45)",0.887
2,"QDPR (peptide sequence: EGGLLTLAGAK, peptide start residue: 128) (UniProt P09417)",0.635
3,"VIM (peptide sequence: MFGGPGTASRPSSSR, peptide start residue: 14) (UniProt P08670)",0.344
4,"MELK (peptide sequence: DLKPENLLFDEYHK, peptide start residue: 132) (UniProt Q14680)",-1.98
5,"PITPNB (peptide sequence: GTSAADV, peptide start residue: 265) (UniProt P48739)",0.354
6,"CDKL1 (peptide sequence: LCDFGFAR, peptide start residue: 693) (UniProt Q00532)",-0.936
7,"AKT1 (peptide sequence: HRVTMNEFEYLK, peptide start residue: 143) (UniProt P31749)",-0.676
8,"GART (peptide sequence: GDTVATLSER, peptide start residue: 966) (UniProt P22102)",0.425
9,"PRKAR1B (peptide sequence: NVLFAHLDDNER, peptide start residue: 135) (UniProt P31321)",1.02
10,"LAMA5 (peptide sequence: TFQLDTAVDRPCAR, peptide start residue: 2918) (UniProt O15230)",1.14
11,"USP8 (peptide sequence: SYSSPDITQAIQEEEKR, peptide start residue: 716) (UniProt P40818)",1.8
12,"EIF2B1 (peptide sequence: VAQTGQDLK, peptide start residue: 259) (UniProt Q14232)",0.366
13,"NUP188 (peptide sequence: HTLNPEETSSVVR, peptide start residue: 331) (UniProt Q5SRE5)",1.1
14,"SNRK (peptide sequence: IAGLYDLDKTLGR, peptide start residue: 12) (UniProt Q9NRH2)",-2.34
15,"CDK9 (peptide sequence: EGFPITALR, peptide start residue: 57) (UniProt P50750)",-1.73
16,"CAMKK1 (peptide sequence: DIKPSNLLLGDDGHVK, peptide start residue: 275) (UniProt Q8N5S9)",-3.71
17,"UniProt P25098 (peptide sequence: DLKPANILLDEHGHVR, peptide start residue: 317)",-0.579
18,"CDKN1C (peptide sequence: SLFGPVDHEELSR, peptide start residue: 32) (UniProt P49918)",1.39
19,"TRMT1 (peptide sequence: RNVQLNDVAHLVQPSQADAR, peptide start residue: 195) (UniProt Q9NXH9)",0.782

row,Target,log2 fold change
1,"UniProt Q9BVG4 (peptide sequence: LISSVDPQFLK, peptide start residue: 53)",-0.658
2,"WEE1 (peptide sequence: FLANEVLQENYTHLPK, peptide start residue: 482) (UniProt P30291)",-1.01
3,"UniProt Q16513 (peptide sequence: HPFLVNLFACFQTK, peptide start residue: 717)",-2.07
4,"UniProt Q9H9C1 (peptide sequence: LLLDLFR, peptide start residue: 239)",-1.26
5,"UniProt Q96G28 (peptide sequence: NIEMQLQAIR, peptide start residue: 117)",0.282
6,"OSBP (peptide sequence: TRIPYKPNYSLNLWSIMK, peptide start residue: 407) (UniProt P22059)",0.573
7,"UniProt Q9BVS4 (peptide sequence: VLTAVEMGMK, peptide start residue: 19)",-1.57
8,"ULK2 (peptide sequence: IADFGFAR, peptide start residue: 163) (UniProt Q8IYT8)",-1.68
9,"KSR1 (peptide sequence: LSHDWLCYLAPEIVR, peptide start residue: 771) (UniProt Q8IVT5)",-0.299
10,"UniProt Q15208 (peptide sequence: VMEEEGLKDEEKR, peptide start residue: 51)",0.382
11,"RPL5 (peptide sequence: GAVDGGLSIPHSTK, peptide start residue: 165) (UniProt P46777)",0.307
12,"RPS6KA2 (peptide sequence: ADPSQFELLK, peptide start residue: 63) (UniProt Q15349)",-1
13,"UniProt Q9Y2K2 (peptide sequence: IGYYEIDR, peptide start residue: 63)",-3.15
14,"RPS6KA4 (peptide sequence: VLGTGAYGK, peptide start residue: 54) (UniProt O75676)",-0.533
15,"CDK5 (peptide sequence: DLKPQNLLINR, peptide start residue: 126) (UniProt Q00535)",-3.41
16,"GTSE1 (peptide sequence: SIPGAAEKPK, peptide start residue: 228) (UniProt Q9NYZ3)",0.58
17,"INTS12 (peptide sequence: SVSCDNVSK, peptide start residue: 376) (UniProt Q96CB8)",1.68
18,"MAP4K2 (peptide sequence: ALLTQLLDK, peptide start residue: 280) (UniProt Q12851)",-0.962
19,"PRDM15 (peptide sequence: VKREDLEAGGENLVR, peptide start residue: 882) (UniProt P57071)",-1.86

# Source: the supplement of paper PMC12819154, “High-throughput peptide-centric local stability assay extends protein–ligand identification to membrane proteins, tissues and bacteria” (Nature Structural & Molecular Biology, 2025)
